Screening data deposited in PubChem BioAssay by Buhrlage Lab, Dana-Farber Cancer Institute and Novartis Institutes for BioMedical Research (Cambridge, Mass).
A selection: hits, their analogues and other compounds. The true share with any hit is near 1.1%.
UCHL1 block: inhibitors of human UCHL1 deubiquitinase; Ubiquitin carboxyl-terminal hydrolase isozyme L1 (Homo sapiens), P09936; purified UCHL1, Ub-rhodamine cleavage fluorescence; inhibition, % at 20 µM; 0.2% of 47,000 active
Target sequence (P09936 whole entry, looked up): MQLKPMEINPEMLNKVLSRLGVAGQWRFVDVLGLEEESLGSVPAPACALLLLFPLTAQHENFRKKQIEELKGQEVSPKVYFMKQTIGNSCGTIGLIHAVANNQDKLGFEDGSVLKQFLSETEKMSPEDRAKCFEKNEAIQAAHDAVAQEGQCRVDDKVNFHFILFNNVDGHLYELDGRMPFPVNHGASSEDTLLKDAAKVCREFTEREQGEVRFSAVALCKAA
OTUD3 inh: inhibitors of human OTUD3 deubiquitinase. inhibition, % at 25 µM. 0.7% of 47,000 active. AID 1645858, 2021. OTU domain-containing protein 3 (Homo sapiens), Q5T2D3. purified OTUD3, Ub-rhodamine fluorescence, 2 h
USP7 block: inhibitors of human USP7 deubiquitinase; Ubiquitin carboxyl-terminal hydrolase 7 (Homo sapiens), Q93009; purified USP7, Ub-rhodamine cleavage fluorescence; inhibition, % at 20 µM; 0.3% of 47,000 active
An asterisk follows results filed as active. No stated cut-off is given here; in the data, active means inhibition above about 30%; inactive means the rest.

How did Cc1ccc(-c2cn3ccsc3n2)cc1 do in these assays?
UCHL1 block: -0.3; OTUD3 inh: -1.2; USP7 block: -2.0

How did O=S(=O)(Nc1ccccc1Cc1ccccc1)c1ccc(Cl)cc1 do in these assays?
UCHL1 block: 7.6; OTUD3 inh: 15.4; USP7 block: 2.0

What do the screens show for `O=C(CSc1nc(C(F)(F)F)cc(=O)[nH]1)NCc1ccccc1`?
UCHL1 block: -0.4; OTUD3 inh: -4.3; USP7 block: 3.2

How did Cc1ccc(NC(=O)CN2c3ccccc3S(=O)(=O)c3ccccc32)c(C)c1 do in these assays?
UCHL1 block: 2.6; OTUD3 inh: 0.0; USP7 block: 6.8

Results for CC(C)=CCc1cccc2c(C3=C(O)C(=O)C(c4c[nH]c5c(CC=C(C)C)cccc45)=C(O)C3=O)c[nH]c12 ?
UCHL1 block: 0.1; OTUD3 inh: 30.8*; USP7 block: 6.9

Results for COc1ccc(NC(=O)CNC(=O)c2ccc3nc(-n4cccc4)sc3c2)cc1 ?
UCHL1 block: 11.2; OTUD3 inh: 32.3*; USP7 block: -21.6

Results for CC[C@@H]1CC[C@]2(O)OC[C@H]3C(=O)[C@]2(O)[C@@H]1O[C@@H]3O ?
UCHL1 block: -0.3; OTUD3 inh: -3.8; USP7 block: 3.8

What do the screens show for `COc1ccc(C(=O)Nc2ccccc2C(=O)NC(Cc2ccc(O)cc2)C(=O)NNC(=O)c2ccccc2Cl)cc1` (configuration not stated)?
UCHL1 block: 3.4; OTUD3 inh: 74.9*; USP7 block: 12.1

What do the screens show for `COC(=O)[C@H](Cc1ccc(O)cc1)NC(=O)c1ccc(Cl)cc1`?
UCHL1 block: 2.2; OTUD3 inh: -3.9; USP7 block: -0.2

Results for C[C@@H]1CO[C@@H]2C3=C(C(=O)C=CC3=O)[C@H]3OC(=O)[C@@H]4CCC5[C@@H]1CCC52C34 (some centres not stated) ?
UCHL1 block: 11.1; OTUD3 inh: 58.9*; USP7 block: -34.0

Results for COc1ccc(-c2cc3c(=O)n(CC(=O)NCCN4CCCC4)ncn3n2)cc1 ?
UCHL1 block: -0.1; OTUD3 inh: 8.6; USP7 block: 0.7

What do the screens show for `COc1ccc(NC(=O)c2cc(C)c3c(c2)-c2ccccc2S(=O)(=O)N3C)cc1OC`?
UCHL1 block: 3.2; OTUD3 inh: -7.8; USP7 block: 5.2

What do the screens show for `Cc1ccc2cnn(CC(=O)N3CCc4ccccc4C3)c2c1`?
UCHL1 block: 2.1; OTUD3 inh: -0.1; USP7 block: 2.3

Results for COc1ccccc1/C=C/C(=O)Nc1nc2n(n1)C(c1ccc(Cl)cc1)CC(=O)N2 (configuration not stated) ?
UCHL1 block: 1.4; OTUD3 inh: 36.7*; USP7 block: 0.2

Results for Cc1ccc(NC(=O)Nc2ccc(C)n(CC(=O)Nc3ccc(C)cc3C)c2=O)cc1 ?
UCHL1 block: 0.3; OTUD3 inh: 74.4*; USP7 block: 37.4*

How did COCCN1C(=O)c2ccccc2C(C(=O)N2CCN(c3ccc(C(C)=O)cc3)CC2)C1c1cccs1 (configuration not stated) do in these assays?
UCHL1 block: 0.2; OTUD3 inh: 5.2; USP7 block: 1.3

What do the screens show for `CC1CC(=O)c2c(O)cccc2O1` (configuration not stated)?
UCHL1 block: 0.7; OTUD3 inh: 6.6; USP7 block: 6.8

What do the screens show for `Cc1noc(-c2ccc3nnc(CC(=O)Nc4ccc(F)c(C)c4)n3c2)n1`?
UCHL1 block: -2.8; OTUD3 inh: -5.1; USP7 block: 0.7

How did CCCN1C(=O)C2C(C(=O)Nc3ccc(Oc4ccccc4)cc3)C3C=CC2(O3)C1C(=O)NC1CCCCC1 (configuration not stated) do in these assays?
UCHL1 block: -0.3; OTUD3 inh: 4.2; USP7 block: 0.0

What do the screens show for `O=C(COC(=O)c1ccccc1NS(=O)(=O)c1ccc2c(c1)OCCO2)c1ccc([N+](=O)[O-])cc1`?
UCHL1 block: -1.4; OTUD3 inh: -9.7; USP7 block: 5.5

What do the screens show for `Cc1ccc(-n2nc(C(=O)NC3CCCCC3)c3ncn(C)c(=O)c32)cc1`?
UCHL1 block: -2.2; OTUD3 inh: -7.8; USP7 block: 1.5

What do the screens show for `COc1ccc2[nH]c(C(=O)N3CCN(C(=O)c4ccccc4)CC3)cc2c1`?
UCHL1 block: -0.3; OTUD3 inh: -5.2; USP7 block: -2.5

What do the screens show for `O=C(COc1ccc(C2CCCCC2)cc1)Nc1ccc(-c2nn3cnnc3s2)cc1`?
UCHL1 block: 1.4; OTUD3 inh: 46.2*; USP7 block: 8.4

How did O=c1c(OC2O[C@H](CO)[C@H](O)[C@H](O)[C@H]2O)c(-c2ccc(O)cc2)oc2cc(O)cc(O)c12 (some centres not stated) do in these assays?
UCHL1 block: 3.4; OTUD3 inh: 34.1*; USP7 block: -27.7

How did O=C(CSc1nc2cc(C(F)(F)F)ccc2s1)NCC(=O)c1ccccc1 do in these assays?
UCHL1 block: 20.6; OTUD3 inh: -8.3; USP7 block: 58.5*

Results for CN1CCCC12CCCN(C(=O)c1ccc(C(F)(F)F)cc1)C2 (configuration not stated) ?
UCHL1 block: -1.2; OTUD3 inh: -11.2; USP7 block: -2.3

Results for Cc1cc(=O)[nH]c(C2CN(C(=O)c3noc4c3CCCC4)CCO2)n1 (configuration not stated) ?
UCHL1 block: 0.0; OTUD3 inh: 9.6; USP7 block: 1.3

Results for O=C(/C=C/c1ccco1)Nc1nc2n(n1)C(c1ccccc1)CC(=O)N2 (configuration not stated) ?
UCHL1 block: -32.8; OTUD3 inh: -6.8; USP7 block: -80.1

What do the screens show for `Cc1ccc(N2CC(c3nc4ccccc4n3CCOc3cccc(C)c3)CC2=O)cc1` (configuration not stated)?
UCHL1 block: 5.2; OTUD3 inh: 11.9; USP7 block: 31.6*

Results for COc1ccc(C(=O)CN2C(=O)N(c3cccc(C)c3)S(=O)(=O)c3ccccc32)cc1 ?
UCHL1 block: -0.7; OTUD3 inh: -3.9; USP7 block: 5.2

Results for Cc1ccccc1CN1CCC(C2CCCCCN2C(=O)C2CCOCC2)CC1 (configuration not stated) ?
UCHL1 block: -1.7; OTUD3 inh: -8.6; USP7 block: 0.9

How did CCc1cc(=O)n(CC(=O)Nc2ccc(F)c(F)c2)c(N2CCOCC2)n1 do in these assays?
UCHL1 block: 0.4; OTUD3 inh: 9.0; USP7 block: -22.4

How did Cc1ccc(S(=O)(=O)N2CCN(c3c(C)n(C)c(=O)n(C)c3=O)CC2)cc1C do in these assays?
UCHL1 block: 0.4; OTUD3 inh: 10.0; USP7 block: 4.3

Results for Cc1oncc1C(=O)NCc1noc(CCc2ccccc2)n1 ?
UCHL1 block: -2.7; OTUD3 inh: -8.7; USP7 block: -7.4
